Pf growth 48h = P. falciparum growth inhibition at 48 hours (one generation). P. falciparum luciferase growth in erythrocytes, 48 h. Potency, µM (doses to about 28.7 µM), usual class: inhibitors. 5.9% of 310,000 active
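Luminescence readout; reporter = integrated firefly luciferase in P. falciparum. RBC culture at 2% hematocrit, 0.1% parasitemia final, 37 C/5% CO2; decreased signal taken as growth inhibition.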
Shiga toxin inh = blocks Shiga toxin action in Vero cells. Vero cells, Shiga toxin protein synthesis inhibition reporter. inhibition, % at 38.7 µM. 9.2% of 290,000 active; in the data active = inhibition mostly above about 28%, no sharp cut-off; inactive = mostly below about 43%
LASV entry inh = Lassa virus entry inhibition; Lassa virus pseudotype entry inhibition, cell reporter; Potency, µM (titrated, usually from 37.9 µM), usual class: inhibitors; 1.2% of 300,000 active; AID 540256; calls by dose curve; tested in HEK293 cells; note: nearly all actives have a fitted effect of over 50% in size
Cycloheximide cs = affects cycloheximide protein synthesis inhibition readout, counter-screen; cell reporter, cycloheximide protein synthesis inhibition counterscreen; max response, %; 12% of 300,000 active; AID 2314; in the data active = max response mostly above about 13%, no sharp cut-off; inactive = mostly below about 14%; note: read at 38.3 µM for the half of the compounds with a filed dose
Marburg entry inh = inhibitors of Marburg virus binding or cell entry. Marburg virus pseudotyped entry inhibition, cell reporter. 1.8% of 300,000 active. Potency, µM (series often up to 37.8 µM), most hits filed as inhibitors. AID 540276; calls by dose curve; tested in HEK293 cells
Pf growth 96h = P. falciparum growth inhibition at 96 hours; P. falciparum luciferase reporter growth, 96 h; Potency, µM (doses to about 28.7 µM), most hits filed as inhibitors; 6.9% of 320,000 active; AID 504834
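Two-generation exposure (96 h) targets delayed-death phenotype. Reporter parasites carrying integrated firefly luciferase, in red cells at 2% hematocrit and 0.05% parasitemia final, kept at 37 C, 5% CO2; luminescence loss indicates inhibition.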
Large screens that a line does not name were inactive. Hits are enriched below; roughly 19% of the tested compounds scored in any of these assays. Unless noted, calls come from the whole dose curve; as a rule, active = well fitted inhibition curve with a large enough effect; inconclusive = small, poorly fitted or top-dose-only effect, or another doubt; inactive = no such curve, though single readings can be large or run the other way.

COc1ccc(C(=O)Nc2ccc(CN3CCOCC3)cc2)cc1Br	none (no result: LASV entry inh, Marburg entry inh)
COC(=O)c1ccc(N=Nc2ccccc2)cc1	Shiga toxin inh 79, LASV entry inh inconclusive, Cycloheximide cs 32, Marburg entry inh inconclusive
C=CCn1c(N)cc(=O)nc1SC(C)C(=O)Nc1ccc(C(=O)OCC)cc1 (stereo not given)	Pf growth 48h 4.1µM
COc1ccc(NC(=O)CNc2ccc(C#N)cc2)cc1	Pf growth 48h inconclusive, Marburg entry inh inconclusive
COc1ccc(CCNC(=O)c2cc3c(=O)n4ccccc4nc3n(CCCN3CCOCC3)c2=N)cc1OC	Pf growth 48h 2.3µM, Pf growth 96h 2.1µM (no result: LASV entry inh, Marburg entry inh)
Cc1ccc2c(c1)c(C)cc(=O)n2CCC(=O)O	LASV entry inh inconclusive
CCN(CC)C(=O)C(=O)Nc1ccc(OCc2ccccc2)cc1	Cycloheximide cs 14, Marburg entry inh inconclusive, Pf growth 96h inconclusive
COC(=O)c1ccccc1NC1CC(=O)N(c2c(C)cccc2C)C1=O (stereo not given)	none (no result: Pf growth 96h)
CC(C)CC[n+]1ccccc1/C=C/c1ccc(N(C)C)cc1	Pf growth 48h 0.93µM, LASV entry inh inconclusive, Marburg entry inh inconclusive
O=c1[nH]ncc2c3ccccc3n(Cc3ccc(F)cc3)c12	Pf growth 48h 3.3µM
Cn1c(=O)c2[nH]c(CN(Cc3ccccc3)Cc3ccccc3)nc2n(C)c1=O	Marburg entry inh inconclusive
CCOc1ccc(NC(=O)CNC(=O)c2ccc(OC)c(OC)c2)cc1	Marburg entry inh inconclusive (no result: Pf growth 96h)
CC(C)(C)OC(=O)N1CCC[C@H]1C(=O)Nc1ccc(S(=O)(=O)C(F)F)cc1	none (no result: LASV entry inh, Marburg entry inh)
O=C(Cn1nc(-c2ccc(Cl)cc2)ccc1=O)N1CCN(c2ccccc2)CC1	Pf growth 96h inconclusive
CCC/C(=N/NC(=O)c1cccc(Cl)c1)c1ccccc1	Shiga toxin inh 79.9, Cycloheximide cs 59.3, Marburg entry inh inconclusive
COc1ccccc1C1C=C(c2ccccc2)Nc2nnnn21 (stereo not given)	Shiga toxin inh 165
COc1ccc(NC(=O)c2c(C)oc3ccc(O)c(CN4CCOCC4)c23)cc1	Marburg entry inh inconclusive (no result: Pf growth 48h, Shiga toxin inh, Cycloheximide cs, Pf growth 96h)
COC(=O)c1ccc2c(=O)n(CCN3CCOCC3)c(SCC(=O)Nc3ccc(C)cc3)nc2c1	Pf growth 96h 12µM (no result: LASV entry inh, Marburg entry inh)
CCCCOCCOCCOCCCC	none (no result: Shiga toxin inh, LASV entry inh, Cycloheximide cs)
O=C(CN1CCCC1)N1CCCc2ccccc21	Pf growth 96h 19µM
CCCC(C)C(=O)NC1CCSC1=O (stereo not given)	none
CCCCCC(=O)Nc1ccccc1N1CCOCC1	Marburg entry inh inconclusive
Cc1ccc(NC(=O)c2ccc3nsnc3c2)c(C)c1	Shiga toxin inh 35, Cycloheximide cs 30, Pf growth 96h inconclusive (no result: LASV entry inh, Marburg entry inh)
O=C(Nc1cccc(Cl)c1N1CCOCC1)c1cc([N+](=O)[O-])ccc1N1CCOCC1	Pf growth 48h inconclusive (no result: LASV entry inh, Marburg entry inh)
CCOc1cccc(/C=N/N2CCN(c3ccc(Cl)cc3)CC2)c1O	none (no result: LASV entry inh, Marburg entry inh)
CC(C)(C)c1ccc(CCC2OCC(C[N+]3(C)CCOCC3)O2)cc1 (stereo not given)	Pf growth 48h inconclusive, Marburg entry inh inconclusive, Pf growth 96h 2.6µM
CC1Cc2ccccc2N1C(=O)CNc1ccccc1N1CCCCC1 (stereo not given)	Pf growth 48h inconclusive, Pf growth 96h 13µM
Cc1ccc(C(=O)OCC(=O)NCC(F)(F)F)cc1C	none
C(=N\N=C\c1cccs1)/c1cccs1	Shiga toxin inh 71, Cycloheximide cs 45, Pf growth 96h inconclusive (no result: LASV entry inh)
COC(=O)c1cn(NC(=O)/C=C/c2cccc(OC)c2OC)c(=O)c2ccccc12	Pf growth 96h inconclusive
O=C(Nc1ccncc1)c1cccc(S(=O)(=O)N2CCc3ccccc32)c1	Pf growth 48h 10µM, Marburg entry inh inconclusive, Pf growth 96h inconclusive (no result: Shiga toxin inh, Cycloheximide cs)
CC(C)c1ccc(/C=C/C(=O)N2CCCCCC2)cc1	Cycloheximide cs 21
O=C1OC(Nc2ncccn2)c2ccccc21 (stereo not given)	none (no result: Pf growth 48h)
COc1ccc(/C=C/CN2CCCC(C(=O)c3ccc(OC)c(F)c3)C2)cc1 (stereo not given)	Pf growth 48h inconclusive, Marburg entry inh 10µM (no result: LASV entry inh)
